Experimental data taken from PubChem BioAssay.
Active and inactive are the calls of the source. Unless noted, the rule behind the calls is not given here.

What was measured:
[1] = A549 cell viability effects, profiling panel, calcein-AM fluorescence, 48 h, basal (AID 1162); conditions: higher = more signal; note: test concentration not given here
[2] = adipocyte viability effects, profiling panel, cell-based, 3T3-L1 adipocytes, calcein-AM fluorescence, 48 h, basal (AID 1163); conditions: 3T3-L1 adipocytes viability, higher = more signal; note: test concentration not given here
[3] = HepG2 cell viability effects, profiling panel, calcein-AM fluorescence, 48 h, basal (AID 1164); conditions: higher = more signal; note: test concentration not given here
[4] = MM1S cell viability effects, profiling panel, calcein-AM fluorescence, 48 h, basal (AID 1165); conditions: higher = more signal;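 note: viability of MM1S multiple myeloma cells under basal unstimulated conditions; test concentration not given here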
[5] = basal RPMI8226 viability, no added stimulus, profiling panel, cell-based, calcein-AM fluorescence, 48 h, PK04 Diversity Set (AID 1166); conditions: RPMI8226 myeloma viability, higher = more signal;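 note: cells grown under basal conditions without added stimulus; test concentration not given here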
[6] = basal HepG2 mitochondrial membrane potential changes, profiling panel, cell-based, JC-1 fluorescence, 24 h, 100 nL compound (AID 1167); conditions: higher = more signal; note: test concentration not given here
[7] = basal 3T3-L1 adipocyte mitochondrial potential changes, profiling panel, cell-based, JC-1 fluorescence, 3T3-L1 adipocytes, 24 h, 100 nL compound (AID 1168); conditions: JC-1 mitochondrial fluorescence, higher = more signal, called active from +8 up or from −8 down; note: test concentration not given here
[8] = basal RPMI8226 mitochondrial membrane potential changes, profiling panel, cell-based, JC-1 fluorescence, 24 h, 100 nL compound (AID 1169); conditions: RPMI8226 myeloma, JC-1 mitochondrial potential fluorescence, higher = more signal; note: test concentration not given here
[9] = basal MM1S mitochondrial membrane potential changes, profiling panel, cell-based, JC-1 fluorescence, 24 h, 100 nL compound (AID 1170); conditions: higher = more signal; note: test concentration not given here
[10] = A549 lung cancer cell viability effects, profiling panel, resazurin fluorescence, 24 h, PK04 Diversity Set (AID 1171); conditions: higher = more signal, called active from +8 up or from −8 down; note: test concentration not given here
[11] = HepG2 liver cancer cell viability effects, profiling panel, resazurin fluorescence, 24 h, PK04 Diversity Set (AID 1172); conditions: higher = more signal; note: test concentration not given here
[12] = basal S. cerevisiae growth modulation, no modifier, primary screen, OD600, strain BY4716, 24 h, basal condition (AID 1173); conditions: OD600, 24 h, higher = more signal, called active from +8 up or from −8 down
[13] = MM1S myeloma cell viability, profiling panel, resazurin fluorescence, basal, 24 h, PK04 Diversity Set (AID 1174); conditions: higher = more signal, called active from +8 up or from −8 down;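 note: MM1S multiple myeloma cell line; test concentration not given here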
[14] = molecular target: Dihydroorotate dehydrogenase (quinone), mitochondrial (Plasmodium falciparum (isolate 3D7)) (UniProt Q08210); assay: PfDHODH enzyme inhibitors, primary screen, biochemical, C-terminal His tag, absorbance 600 nm (AID 1175); conditions: DCIP absorbance 600 nm, higher = more signal, called active from +8 up or from −8 down;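 note: recombinant parasite enzyme with a five histidine tag at its C terminus; test concentration not given here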
Sequence of Dihydroorotate dehydrogenase (quinone), mitochondrial (Plasmodium falciparum (isolate 3D7)) (Q08210 whole entry, looked up): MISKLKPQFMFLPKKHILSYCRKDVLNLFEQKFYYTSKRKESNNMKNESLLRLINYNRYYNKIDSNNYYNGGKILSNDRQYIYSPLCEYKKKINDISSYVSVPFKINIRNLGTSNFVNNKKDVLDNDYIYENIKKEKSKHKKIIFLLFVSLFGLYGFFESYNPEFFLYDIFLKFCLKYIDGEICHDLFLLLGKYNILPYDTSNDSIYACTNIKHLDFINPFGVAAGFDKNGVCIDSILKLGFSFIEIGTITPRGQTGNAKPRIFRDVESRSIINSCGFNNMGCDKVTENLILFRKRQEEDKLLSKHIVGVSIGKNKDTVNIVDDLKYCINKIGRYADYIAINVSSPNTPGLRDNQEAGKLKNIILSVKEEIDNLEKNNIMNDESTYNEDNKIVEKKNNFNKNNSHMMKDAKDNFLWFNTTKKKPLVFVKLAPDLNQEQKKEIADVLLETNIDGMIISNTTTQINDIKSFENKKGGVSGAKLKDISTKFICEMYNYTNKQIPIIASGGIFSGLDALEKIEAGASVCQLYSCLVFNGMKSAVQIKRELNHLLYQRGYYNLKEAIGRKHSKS

[15] = P. aeruginosa biofilm formation inhibitors, primary screen, strain PAO1, LB-PBS medium, absorbance 600 nm (AID 1176); note: test concentration not given here; conditions: P. aeruginosa PAO1 growth/biofilm, A600, 12 h; higher = more signal
[16] = S. cerevisiae RM11-1a growth modifiers, primary screen, strain RM11-1a, OD600, basal, 24 h (AID 1177); conditions: OD600, 24 h, higher = more signal, called active from +8 up or from −8 down;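 note: cultures grown under basal conditions with no added stressor; test concentration not given here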
[17] = E. coli acrAB mutant growth effects, primary screen, E. coli filamentation inducers, strain DRC39, OD650, 24 h (AID 1178); conditions: higher = more signal, called active from +8 up or from −8 down;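 note: growth measured as culture turbidity by optical density at 650 nm; test concentration not given here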
[18] = E. coli acrAB mutant growth effects, primary screen, E. coli filamentation inducers, strain DRC39, OD650, 48 h (AID 1179);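 note: screen aims at cell division blockers that make cells filament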; conditions: E. coli DRC39 delta-acrAB growth, higher = more signal, called active from +8 up or from −8 down
[19] = RPMI8226 myeloma cell viability, profiling panel, resazurin fluorescence, basal, 24 h, PK04 Diversity Set (AID 1180); conditions: higher = more signal;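 note: RPMI8826 multiple myeloma cell line at 5000 cells per well; test concentration not given here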
[20] = molecular target: E3 ubiquitin-protein ligase XIAP (Homo sapiens) (UniProt P98170); assay: XIAP binders, primary screen, biophysical, small-molecule microarray, fluorescence 635 nm (AID 1181); conditions: small-molecule microarray binding, higher = more signal;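 note: score merges 667 nm emission and signal to noise over triplicate slides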
Sequence of E3 ubiquitin-protein ligase XIAP (Homo sapiens) (P98170 whole entry, looked up): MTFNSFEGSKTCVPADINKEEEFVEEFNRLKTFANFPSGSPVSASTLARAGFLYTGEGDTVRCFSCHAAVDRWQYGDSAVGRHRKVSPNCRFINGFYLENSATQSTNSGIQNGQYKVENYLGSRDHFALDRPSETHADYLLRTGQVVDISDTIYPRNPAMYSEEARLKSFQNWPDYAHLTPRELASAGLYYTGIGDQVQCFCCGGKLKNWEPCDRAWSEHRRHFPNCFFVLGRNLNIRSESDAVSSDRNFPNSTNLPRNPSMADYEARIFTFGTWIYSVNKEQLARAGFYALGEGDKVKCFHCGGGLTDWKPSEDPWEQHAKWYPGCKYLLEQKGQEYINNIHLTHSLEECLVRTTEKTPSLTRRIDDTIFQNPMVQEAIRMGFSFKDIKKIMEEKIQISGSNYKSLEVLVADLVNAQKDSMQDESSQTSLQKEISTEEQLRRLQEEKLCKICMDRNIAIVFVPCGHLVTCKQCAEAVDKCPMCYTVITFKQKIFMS

SMILES | z-score [1] | z-score [2] | z-score [3] | z-score [4] | z-score [5] | z-score [6] | z-score [7] | z-score [8] | z-score [9] | z-score [10] | z-score [11] | z-score [12] | z-score [13] | composite z-score [14] | z-score [15] | z-score [16] | z-score [17] | z-score [18] | z-score [19] | composite z-score [20]
Cc1ccc(S[C@]2(C(=O)NCCCN(C)C)CC(=O)N(C3CCCCC3)[C@@H]2c2ccc(CO)cc2)cc1 | 0.242 | -0.148 | -0.0685 | -1.96 | -0.0053 | 1.53 | -0.112 (inactive) | -0.151 | -0.528 | 1.06 (inactive) | -0.0347 | 0.0406 (inactive) | 0.118 (inactive) | 0.193 (inactive) | 0.236 (inactive) | 1.21 (inactive) | 0.425 (inactive) | 0.509 (inactive) | -0.0763 | -0.0374
CN(C)C(=O)C1N=C(c2ccc(OCCCO)cc2)N(c2ccccc2)O1 (stereo not given) | 0.676 | -0.214 | 0.411 | 0.237 | -0.254 | 0.261 | 0.756 (inactive) | -0.0214 | -0.911 | 0.304 (inactive) | 0.244 | -1.29 (inactive) | 0.689 (inactive) | -1.01 (inactive) | -0.841 (inactive) | 0.353 (inactive) | 1.16 (inactive) | 1.56 (inactive) | 0.271 | -0.181
CC(C)C(CO)N1C(=O)[C@@H]2C3C(=O)OCCC/C=C\[C@H]3OC23C=CCN(C(C)(C)C)C(=O)[C@@H]13 (stereo not given in full) | -0.444 | -0.496 | -0.972 | 0.724 | 0.851 | -0.3 | 0.306 (inactive) | 0.0508 | -0.351 | -0.265 (inactive) | -0.263 | 0.463 (inactive) | -0.428 (inactive) | -1.85 (inactive) | -0.0711 (inactive) | -0.348 (inactive) | 0.235 (inactive) | 0.129 (inactive) | -0.489 | -0.204
C=CCN1C(=O)[C@@]2(O[C@@H](CCn3cc([C@H](O)c4ccccc4)nn3)[C@H]([Si](C)(C)c3ccc(OC)cc3)[C@H]2C)c2cc(N3CCC3=O)ccc21 | 0.36 | 0.977 | 0.0404 | -1.12 | -2.81 | 2.18 | 0.385 (inactive) | -1.01 | 0.219 | -1.35 (inactive) | -0.721 | 0.869 (inactive) | -1.14 (inactive) | 0.936 (inactive) | 1.25 (inactive) | 2.39 (inactive) | 0.397 (inactive) | 0.477 (inactive) | -1.09 | -0.153
C=C(CCCC)/C(=C/C[C@@H](OC(=O)c1ccncc1)c1ccccc1OCCO)c1cnc2ccccc2c1 | 0.453 | 1.21 | -0.158 | -3.2 | -2 | 1.41 | -2 (inactive) | -0.629 | 1.46 | -0.488 (inactive) | -0.846 | -2.19 (inactive) | -1.09 (inactive) | -3.38 (inactive) | 1.07 (inactive) | -0.592 (inactive) | -0.334 (inactive) | -0.514 (inactive) | 0.133 | -0.0599
CN(C)C(=O)[C@]1(CCS(=O)(=O)c2ccccc2)N=C(c2ccc(OCCCO)cc2)O[C@@H]1c1ccccc1N=[N+]=[N-] | 1.12 | 0.503 | 0.591 | -0.133 | 0.517 | 0.621 | -0.00563 (inactive) | -1.18 | -0.809 | -0.859 (inactive) | -0.622 | -0.0799 (inactive) | -0.99 (inactive) | 1.05 (inactive) | 0.218 (inactive) | 0.386 (inactive) | 0.292 (inactive) | 0.393 (inactive) | -1.01 | 0.273
C=CCN1Cc2ccccc2[C@H]2OC(c3ccc(OCCCO)cc3)=N[C@@]2(CC=C)C1=O | -0.391 | 0.659 | -0.121 | -1.7 | -2.4 | 2.11 | 0.661 (inactive) | -0.807 | -1.01 | -1.18 (inactive) | -0.594 | -0.926 (inactive) | -1.72 (inactive) | -0.116 (inactive) | 0.507 (inactive) | 1.18 (inactive) | 0.36 (inactive) | 1.09 (inactive) | -1.8 | 0.069
C=CCNC(=O)[C@H]1[C@@H]2C(=O)O[C@@H](c3ccccc3)[C@@H](c3ccccc3)N2[C@@H](c2ccc(O)cc2)[C@]12C(=O)Nc1ccc(C#CC3(O)CCCCCC3)cc12 | -0.0001 | 0.0111 | -1.37 | -1.65 | -4.08 | -2.86 | -1.62 (inactive) | -1.25 | -0.291 | 0.421 (inactive) | 0.435 | -0.989 (inactive) | -0.514 (inactive) | 0.19 (inactive) | 1.45 (inactive) | -0.596 (inactive) | 0.186 (inactive) | -0.11 (inactive) | -0.458 | -0.0622
COCCOC(=O)N1C(=O)[C@@]2(c3cc(C#CC4=CCCCC4)ccc31)[C@H](c1ccc(O)cc1)N1[C@H](c3ccccc3)[C@H](c3ccccc3)OC(=O)[C@H]1[C@@H]2C(=O)N1CCN(c2ncccn2)CC1 | -0.462 | -0.89 | 0.19 | 0.444 | 0.771 | 0.642 | 1.87 (inactive) | 0.736 | -0.587 | 0.0994 (inactive) | 0.295 | 0.343 (inactive) | 0.182 (inactive) | 0.524 (inactive) | 0.29 (inactive) | 0.516 (inactive) | 0.777 (inactive) | 0.731 (inactive) | -0.169 | -0.0761
